Reference: PubChem BioAssay (NCATS)
Several values for one entry are separate records, joined by “and”; a condition that tells them apart may be missing. Identical values can stand only once. Results filed as inconclusive are left out. Activity calls are given as the source filed them. Calls come from the whole dose curve; as a rule, active = well fitted curve in the direction sought with a large enough effect; inconclusive = small, poorly fitted or top-dose-only effect, or another doubt; inactive = no such curve, though single readings can be large; an effect the other way counts as inactive or inconclusive.

Legend:
[1] = target: Cytochrome P450 3A7 (Homo sapiens) (UniProt P24462); test: Cytochrome P450 family 3 subfamily A member 7 (CYP3A7) small molecule antagonists: luciferase biochemical qHTS assay (AID 1963596); note: % is set by controls: 0 for no effect and ±100 for the full control effect; nearly all actives have a fitted effect of over 40% in size
Method in brief: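 Biochemical CYP3A7 activity measured with P450-Glo system: luciferin formed from proluciferin substrate in NADPH-driven reaction (1 h, room temperature) after 10 min compound preincubation. Signal in relative luminescence units.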

[2] = Viability qHTS for spleen associated tyrosine kinase inhibitor (SYKi) naive MV4-11 cells (AID 1963823); note: nearly all actives have a fitted effect of over 40% in size; note: potency is the fitted concentration of half-maximal effect
Method in brief: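 qHTS, SYK inhibitor-naive MV4-11; 500 cells/well; 72 hr compound exposure, 37 C; CellTiter-Glo added, 10 min RT; luminescence read.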

[3] = Quantitative highthroughput screen to assess conditional lethalithy of NOMO1 cells grown in RPMI1640 with untreated serum (RPMI+s) (AID 1963876);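 note: 100% = DMSO wells and 0% = empty wells without cells; nearly all actives have a fitted effect of over 35% in size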
Method in brief: (§1)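 Each medium arm—HPLM with 10% dialyzed FBS, or RPMI1640 with 5 mM glucose and 10% untreated or dialyzed FBS—was screened against an 11-point, 3-fold compound titration for 48 h at 37 °C, with CellTiter-Glo luminescence as endpoint.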

[4] = Quantitative highthroughput screen to assess conditional lethalithy of NOMO1 cells grown in RPMI1640 with dialyzed fetal bovine serum (RPMI+ds) (AID 1963877);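 note: series mostly up to about 46 µM; 100% = DMSO control wells and 0% = empty wells; nearly all actives have a fitted effect of over 30% in size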
Method in brief: as §1

[5] = Quantitative highthroughput screen to assess conditional lethalithy of P12 Ichikawa cells grown in Human Plasma-Like Medium with dialyzed fetal bovine serum (HPLM+ds) (AID 1963879); details: Potency: viability; note: nearly all actives have a fitted effect of over 35% in size; note: potency is the fitted concentration of half-maximal effect; for Viability: series mostly up to about 46 µM
Method in brief: as §1

[6] = Quantitative highthroughput screen to assess conditional lethalithy of P12 Ichikawa cells grown in RPMI1640 with dialyzed fetal bovine serum (RPMI+ds) (AID 1963880); details: Potency: P12-Ichikawa viability; note: nearly all actives have a fitted effect of over 35% in size; note: potency is the fitted concentration of half-maximal effect;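 for Viability: 100% = DMSO wells and 0% = empty wells on each plate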
Method in brief: as §1

[7] = Quantitative highthroughput screen to assess conditional lethalithy of P12 Ichikawa cells grown in RPMI1640 with untreated serum (RPMI+s) (AID 1963881); details: Potency: viability;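 note: series mostly up to about 46 µM; 100% = DMSO wells and 0% = empty wells without cells; nearly all actives have a fitted effect of over 35% in size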
Method in brief: as §1

[8] = Quantitative highthroughput screen to assess conditional lethalithy of SEM cells grown in Human Plasma-Like Medium with dialyzed fetal bovine serum (HPLM+ds) (AID 1963882); note: nearly all actives have a fitted effect of over 35% in size; note: potency is the fitted concentration of half-maximal effect; for Viability: series mostly up to about 46 µM
Method in brief: as §1

[9] = Quantitative highthroughput screen to assess conditional lethalithy of SEM cells grown in RPMI1640 with dialyzed fetal bovine serum (RPMI+ds) (AID 1963884); note: nearly all actives have a fitted effect of over 35% in size; note: potency is the fitted concentration of half-maximal effect;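 for Viability: series mostly up to about 46 µM; 100% = DMSO control wells and 0% = empty wells without cells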
Method in brief: as §1

[10] = Cellular viability qHTS for adrenocortical cancer (ACC) cell line SW-13 (AID 1963989); details: SW-13 ACC cells viability, CellTiter-Glo, 48 h; activity (max response): hits give low values;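 note: cells grown in serum-free medium with ITS supplement; % is set by controls: 0 for no effect and ±100 for the full control effect; nearly all actives have a fitted effect of over 65% in size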
Method in brief: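 48 h treatment, SW-13 in ITS/DMEM serum-free; doses up to 46 uM; readout CellTiter-Glo luminescence; curve fit four-parameter logistic.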

[11] = Viability qHTS for spleen associated tyrosine kinase inhibitor (SYKi) drug resistant MV4-11 cells (AID 1963824); note: nearly all actives have a fitted effect of over 35% in size; note: potency is the fitted concentration of half-maximal effect
Method in brief: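 SYK inhibitor-resistant MV4-11 AML cells, 500 per well, added to predispensed compounds and incubated 72 hr at 37 C, 5% CO2. Viability measured by CellTiter-Glo luminescence after 10 min at room temperature.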

[12] = Cellular viability qHTS for adrenocortical cancer (ACC) cell line NCI-H295R (AID 1963990); note: nearly all actives have a fitted effect of over 60% in size; note: potency is the fitted concentration of half-maximal effect
Method in brief: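 Compound titrations (up to 46 uM final) are applied to NCI-H295R cultures for 48 h at 37C. Viable cell number is estimated by CellTiter-Glo signal, normalised to DMSO and doxorubicin controls.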

[13] = Quantitative highthroughput screen to assess conditional lethalithy of NOMO1 cells grown in Human Plasma-Like Medium with dialyzed fetal bovine serum (HPLM+ds) (AID 1963878); note: nearly all actives have a fitted effect of over 35% in size; note: potency is the fitted concentration of half-maximal effect;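 for Viability: 100% = DMSO wells and 0% = empty wells on each plate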
Method in brief: as §1

[14] = Quantitative highthroughput screen to assess conditional lethalithy of SEM cells grown in RPMI1640 with unreated serum (RPMI+s) (AID 1963883)
Method in brief: as §1

Sequence of Cytochrome P450 3A7 (Homo sapiens) (P24462 whole entry, looked up): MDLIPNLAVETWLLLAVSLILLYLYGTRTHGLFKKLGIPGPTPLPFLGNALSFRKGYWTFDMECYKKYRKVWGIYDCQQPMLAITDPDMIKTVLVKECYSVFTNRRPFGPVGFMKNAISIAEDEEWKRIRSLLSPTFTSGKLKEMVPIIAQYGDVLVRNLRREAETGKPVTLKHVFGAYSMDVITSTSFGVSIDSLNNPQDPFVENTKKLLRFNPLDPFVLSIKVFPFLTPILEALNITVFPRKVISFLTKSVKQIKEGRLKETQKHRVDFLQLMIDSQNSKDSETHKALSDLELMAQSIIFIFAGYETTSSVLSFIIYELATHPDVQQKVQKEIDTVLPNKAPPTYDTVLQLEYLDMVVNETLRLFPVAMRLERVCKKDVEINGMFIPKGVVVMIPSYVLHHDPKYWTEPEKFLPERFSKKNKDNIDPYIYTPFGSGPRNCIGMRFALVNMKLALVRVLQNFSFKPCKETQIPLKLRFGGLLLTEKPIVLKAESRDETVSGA

CCCCOc1ccc(C(=O)Nc2ccc(F)cc2F)cc1
inactive: Potency [1] | Potency [2] | Potency [3] | Potency [4] | Potency [5] | Potency [6] | Potency [7] | Potency [8] | Potency [9] | activity (max response) [10] -9.55%

CCOC(=O)Cn1cccc1-c1nc(-c2ccc(OC)cc2)c(-c2ccc(OC)cc2)s1
active: Potency [2] 9.44 µM
inactive: Potency [1] | activity (max response) [10] 9.49%

COC(=O)Nc1nc2ccc(C(=O)C3CC3)cc2[nH]1
active: Potency [2] 1.06 µM | Potency [11] 750 nM | Potency [12] 0.461 µM
inactive: Potency [1]

CCn1c(=O)c(-c2ccn[nH]2)cc2c(C)nc(N)nc21
active: Potency [2] 1.46 µM | Potency [11] 2910 nM | Potency [12] 7.08 µM
inactive: Potency [1]

CC(=O)N/N=C/c1ccc([N+](=O)[O-])o1
active: Potency [2] 18.8 µM
inactive: Potency [1] | activity (max response) [10] 2.1%

O=C1O[C@H](CO)[C@@H](O)[C@H](O)[C@H]1O
inactive: Potency [1] | Potency [2] | Potency [11] | Potency [12]

CC(N)C12CC3CC(CC(C3)C1)C2 (configuration not stated)
active: Potency [13] 10.5 µM | Potency [5] 26.4 µM
inactive: Potency [1] | Potency [2] | Potency [8] | Potency [14] | Potency [9] | activity (max response) [10] -5.6% and -7.27% | Potency [12]

O=C(O)c1cn(-c2ccc(F)cc2)c2cc(N3CCNCC3)c(F)cc2c1=O
inactive: Potency [1] | Potency [2] | Potency [3] | Potency [4] | Potency [13] | Potency [5] | Potency [6] | Potency [7] | Potency [8] | Potency [14] | Potency [9] | activity (max response) [10] -4.38% and 8.16% | Potency [12]

CCCCCCCCOc1ccc(C(=O)c2ccccc2)c(O)c1
inactive: Potency [1] | Potency [2] | activity (max response) [10] 12.8%

CC(=O)CCC(=O)O
inactive: Potency [1] | Potency [2] | Potency [11] | Potency [12]

O=C(CO)N1CCC(c2[nH]nc(-c3ccc(Cl)cc3)c2-c2ccncn2)CC1
active: Potency [2] 2.31 µM | Potency [9] 13.2 µM
inactive: Potency [1] | activity (max response) [10] -7.74% | Potency [12]

OC(CN1CCC(Cc2ccc(F)cc2)CC1)c1ccc(Cl)cc1 (configuration not stated)
active: Potency [2] 5.31 µM
inactive: Potency [1] | Potency [3] | Potency [4] | Potency [13] | Potency [6] | Potency [7] | Potency [8] | Potency [14] | Potency [9] | activity (max response) [10] -8.69% | Potency [12]

CCCn1cnc2c1c(=O)n(CCCCC(C)=O)c(=O)n2C
inactive: Potency [1] | Potency [2] | Potency [11] | Potency [12]

CCOc1ncc(F)c(=O)[nH]1
inactive: Potency [1] | Potency [2] | activity (max response) [10] 18.7%

O=c1[nH]cnc2c1ncn2[C@H]1CC[C@@H](CO)O1
inactive: Potency [1] | Potency [2] | Potency [9] | activity (max response) [10] 1.58% | Potency [12]
active: Potency [6] 16.6 µM | Potency [8] 18.7 µM

C[C@H](NC(CCc1ccccc1)C(=O)O)C(=O)N1CCC[C@H]1C(=O)O (some centres not stated)
inactive: Potency [1] | Potency [2] | activity (max response) [10] 8.08% | Potency [12]

CCN(CC)CC1CCCCN1CC(=O)N1c2ccccc2C(=O)Nc2cccnc21 (configuration not stated)
inactive: Potency [1] | Potency [2] | activity (max response) [10] -3.91% | Potency [12]

C[C@H](Nc1ncnc2nc[nH]c12)c1cc2cccc(Cl)c2c(=O)n1-c1ccccc1
active: Potency [2] 11.8 µM
inactive: Potency [1] | activity (max response) [10] -1.12%

CCOC(=O)c1ccc(NC(=O)CN2CCCCC2)cc1
inactive: Potency [1] | Potency [2] | activity (max response) [10] -5.52% | Potency [12]

CC[N+](C)(CC)CCOC(=O)C1c2ccccc2Oc2ccccc21
inactive: Potency [1] | Potency [2] | activity (max response) [10] -11.3% | Potency [12]

NC(CO)(CO)CO
inactive: Potency [1] | Potency [2] | activity (max response) [10] 12.7% | Potency [12]

CC(C)(CO)[C@@H](O)C(=O)NCCCO
inactive: Potency [1] | Potency [2] | activity (max response) [10] 15.4% | Potency [12]

O=C(O)[C@H](O)[C@@H](O)[C@H](O[C@@H]1O[C@H](CO)[C@H](O)[C@H](O)[C@H]1O)[C@H](O)CO
inactive: Potency [1] | Potency [2] | activity (max response) [10] 9.39% | Potency [12]

NCCNCCNCCN
inactive: Potency [1] | Potency [2] | activity (max response) [10] 13.6% | Potency [12]

Cn1c([N+](=O)[O-])cnc1COC(N)=O
inactive: Potency [1] | Potency [2] | activity (max response) [10] -4.89% | Potency [12]
